# Most compounds without a hit are left out; they make up all but 19% or so of the library.
# DT40 TDP1 no CPT – qHTS for Inhibitors of human tyrosyl-DNA phosphodiesterase 1 (TDP1): qHTS in cells in absence of CPT; DT40 Tdp1-/- hTDP1 cells, no CPT, ATP luminescence, 48 h; Potency, µM (highest dose often 46.2 µM), for inactives: at the highest dose activity change, negative = growth inhibition, usual class: inhibitors; actives 15% (n = 420,000); AID 686978, 2013; note: nearly all actives have a fitted effect of over 55% in size
#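 Chicken DT40 Tdp1-/- cells complemented with human TDP1, screened without camptothecin (DMSO vehicle only), 400 cells/well. Compounds pin-transferred, cells incubated at 37 °C for at least 48 hr. Growth read as ATP-dependent luminescence (CellTiter-Glo, 30 min at RT).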
# HT1080NT lethal – kills 2HG-producing HT-1080-NT fibrosarcoma cells; Potency, µM (series often up to 46.1 µM), inactives show at the highest dose activity, negative = less viability, actives largely listed as cytotoxic; HT-1080-NT fibrosarcoma viability, CellTiter-Glo ATP luminescence, 48 h; AID 686970; actives 1.6% (n = 360,000);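 note: NT is the 2HG producing partner of a matched IDH1 knockdown line; 0% = DMSO-treated cells and -100% = media-only wells without cells; nearly all actives have a fitted effect of over 55% in size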
#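 Viability by CellTiter-Glo luminescence after 48 h compound exposure at 37C of HT-1080-NT cells (750/well, RPMI, 5% FBS). % activity scaled between DMSO wells and medium-only wells, then curve-fitted and categorized by curve class.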
# KB-V1 MDR tox – kills drug-selected multidrug resistant KB-V1 cells; KB-V1 MDR cells viability, CellTiter-Glo, 72 h; Potency, µM (titrated, usually from 46.1 µM), most hits filed as cytotoxic; actives 3.4% (n = 400,000); note: nearly all actives have a fitted effect of over 60% in size
#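 Potencies derive from concentration-effect curves fitted to normalized luminescence (CellTiter-Glo) of KB-V1 cells treated for 72 h at 37 degrees C in phenol-red-free DMEM containing 10% FBS.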
# KB-3-1 tox – kills parental KB-3-1 adenocarcinoma cells; KB-3-1 viability, CellTiter-Glo ATP luminescence, 72 h; Potency, µM (titrated, usually from 46.1 µM), usual class: cytotoxic; actives 1.4% (n = 400,000); AID 1347075; note: nearly all actives have a fitted effect of over 60% in size
#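 Multi-concentration cytotoxicity screen in KB-3-1 cells grown in DMEM lacking phenol red with 10% FBS. After 72 h at 37 °C with compound, ATP-dependent luminescence was recorded.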
# HT1080 IDH1KD tx – toxicity to HT-1080 IDH1 knockdown cells (counter line). HT-1080 IDH1 knockdown viability, ATP luminescence, 48 h. Potency, µM (doses to about 46.1 µM), without a hit: top-dose activity, negative = toxicity, most hits filed as cytotoxic. actives 2% (n = 360,000);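 note: 0% = DMSO wells and -100% = cell-free medium wells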
#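 Luminescent ATP read-out (CellTiter-Glo, 10 min at room temperature) after 48 h compound exposure at 37 °C gave viability of IDH1-knockdown HT-1080 cells. Activity was normalised to DMSO and cell-free wells, then fitted as concentration-response curves.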
# DT40 TDP1 CPT – growth inhibition of DT40 Tdp1-/-;hTDP1 cells with camptothecin (screen for TDP1 inhibitors); chicken DT40 Tdp1-/-;hTDP1 cells + 20 nM CPT, ATP luminescence, 48 h; Potency, µM (series often up to 46.2 µM), for the others: at the top dose activity change, negative = growth inhibition, actives largely listed as inhibitors; actives 12% (n = 420,000); AID 686979; note: nearly all actives have a fitted effect of over 55% in size
#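 Cell growth measured by CellTiter-Glo luminescence after a minimum 48 h, 37 C compound exposure with 20 nM CPT in Tdp1-knockout DT40 cells stably expressing hTDP1, seeded 400/well; qHTS titration format.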
# Numbers without * were called inactive; i = inactive; ? = inconclusive; nt = no result shown; ! = a repeat was not active. Calls come from the whole dose curve; as a rule, active = well fitted curve in the direction sought with a large enough effect; inconclusive = small, poorly fitted or top-dose-only effect, or another doubt; inactive = no such curve, though single readings can be large; an effect the other way counts as inactive or inconclusive. Unless noted, % is set by controls: 0 for no effect and ±100 for the full control effect; potency is the fitted concentration of half-maximal effect.
SMILES,DT40 TDP1 no CPT,HT1080NT lethal,KB-V1 MDR tox,KB-3-1 tox,HT1080 IDH1KD tx,DT40 TDP1 CPT
CCCN(CC(=O)Nc1ccccc1C)C(=O)C1CCN(S(=O)(=O)c2ccccc2C(F)(F)F)CC1,-29.9%,1.4%,i,i,6.1%,-20.7%
CC1(C)C(=O)Nc2ccccc2N1C(=O)COC(=O)c1ccc(NC(N)=O)cc1,?,-6.0%,i,i,9.0%,?
O=C(CNc1ccccc1)N/N=C/c1c(O)ccc2ccccc12,6.51µM*,10.3µM*,i,16.4µM*,11.6µM*,10.3µM*
COc1ccc(C(=O)N/N=C/c2ccc(OC(=O)c3ccccc3)cc2)cc1,-16.2%,-2.8%,i,i,6.3%,-12.1%
O=C(CSc1ncccn1)NCc1cccc(Cl)c1,8.3%,-3.5%,i,i,0.4%,3.1%
CC(C)c1ccc(-c2noc(SCC(=O)N3CCN(c4ccccc4F)CC3)n2)cc1,20.6µM*,nt,i,i,nt,23.1µM*
O=C(Cc1cccs1)N(Cc1cccs1)C1(C(=O)NC2CCCC2)CCCCC1,6.51µM*,4.3%,8.2µM*,?,2.3%,8.2µM*
O=c1[nH]c(=S)[nH]c2c1C(C1CCCCC1)OC(C1CCCCC1)C2 (stereo not drawn),?,7.6%,i,?,7.1%,?
CCCOc1cccc(C(=O)Nc2cccc3cccnc23)c1,?,nt,i,i,nt,23.1µM*
CCOc1ccc(C(=O)COC(=O)C2CCN(c3ccc(C(F)(F)F)cn3)CC2)cc1,?,4.9%,i,i,-13.0%,?
COc1cc2nc(CN3CCC(Cc4ccccc4)CC3)[nH]c(=O)c2cc1OC,?,11.3%,i,i,19.4%,?
CC(C(=O)Nc1ccccc1)C(=O)Nc1ccccc1,4.7%,-19.6%,i,i,-2.4%,-1.3%
Cc1sc2ncnc(SCC(=O)NCC3CCCO3)c2c1C (stereo not drawn),5.17µM*,3.0%,?,i,5.4%,0.259µM*
Cc1cccc(C)c1OCC(=O)Nc1cccc(S(=O)(=O)N2CCCCCC2)c1,20.6µM*,-14.4%,i,i,-4.9%,20.6µM*
COc1ccc(-c2cc(C(=O)N3CCCCCC3)c3ccccc3n2)c(OC)c1,11.6µM*,2.2%,i,i,-12.2%,?
O=C(COC(=O)Cc1c[nH]c2ccccc12)NC1CCCCC1,-11.0%,-11.3%,i,i,0.0%,10.0%
C[C@@H]1CN([C@@H](C)CO)C(=O)CCCn2cc(nn2)CO[C@H]1CN(C)C(=O)c1cc(-c2ccccc2)on1,-22.6%,0.8%,i,i,-1.5%,2.3%
COc1ccc(OC)c(CCNC(=O)Cn2cccc2C(=O)c2ccccc2C)c1,8.2µM*,?,i,i,9.8%,?
O=C(/C=C/c1ccc(Cl)cc1)N1CCN(Cc2ccccc2)CC1,?,-3.6%,i,i,-1.8%,-14.2%
O=C(COc1ccccc1Cl)Nc1ccc(C(=O)N2CCCCC2)cc1,?,?,i,?,-10.3%,?
Cc1cccc(Oc2coc3cc(OCC(=O)NC4CCCCC4)ccc3c2=O)c1,23.1µM*,nt,nt,nt,nt,20.6µM*
CS(=O)(=O)c1nc(S(=O)(=O)c2ccc(Cl)cc2)c(N2CCN(CCO)CC2)s1,6.2%,4.3%,i,i,-0.7%,?
CCOc1ccc(C(=O)NC(=S)N(Cc2ccccc2)Cc2ccccc2)cc1,?,?,i,i,?,20.6µM*
CC(C)N(C)c1ncnc2c1ncn2[C@H]1CN(Cc2ccncc2)C[C@@H](CO)O1,23.1µM*,3.2%,i,i,0.7%,23.1µM*
CCOC(=O)C1(C)CCCN(C(=O)c2ccc(OC)cc2)C1 (stereo not drawn),-8.4%,10.8%,i,i,24.4%,1.1%
SMILES,DT40 TDP1 no CPT,HT1080NT lethal,KB-V1 MDR tox,KB-3-1 tox,HT1080 IDH1KD tx,DT40 TDP1 CPT
Cc1cc(Cl)c(OCCn2ccnc2)c(Br)c1,?,-23.8%,?,i,-28.7%,11.6µM*
CCN(CC)S(=O)(=O)c1cccc(NC(=O)CN(C)Cc2cccc(OC)c2)c1,23.1µM*,-8.1%,?,i,-20.3%,?
Cc1ccccc1CNC(=O)CCSCc1cnn(-c2ccccc2)c1-n1cccc1,16.4µM*,nt,nt,nt,nt,?
CCCCn1c(-c2ccc(Cl)c(Cl)c2)nc2cc3[nH]c(=O)c(C(C)C)nc3cc21,?,-10.4%,i,i,-29.3%,?
Cc1ccc(Nc2ncnc3onc(C)c23)cc1Cl,?,nt,i,i,nt,?
CCc1c(C)nc2ncnn2c1N1CCN(S(=O)(=O)c2ccc(OC)cc2)CC1,5.8µM*,-13.4%,i,i,-11.6%,3.66µM*
CC(=O)c1ccc(NC(=O)C2CCCN(c3ncnc4c3nc3n4CCCCC3)C2)cc1 (stereo not drawn),13µM*,1.6%,i,i,7.6%,?
CN(CC(=O)Nc1cccc(F)c1)C(=O)c1cc(-c2cccs2)nn1-c1ccccc1,16.4µM*,-5.3%,?,i,-11.7%,?
O=C(NC1CCCCC1)C(c1ccccc1)N(Cc1ccc2c(c1)OCO2)C(=O)c1cnsn1 (stereo not drawn),?,0.6%,i,i,-26.8%,20.6µM*
CC(=O)NC(Cc1ccc([N+](=O)[O-])cc1)C(=O)NCC(N)C(=O)c1ccccc1 (stereo not drawn),5.62µM*,-2.1%,nt,nt,-2.6%,22.4µM*
Cc1ccc(S(=O)(=O)N2CCCOC2CNC(=O)C(=O)NCCC2=CCCCC2)cc1 (stereo not drawn),?,-5.1%,2.91µM*,?,-18.5%,?
COC(=O)c1ccc(OC)c(CSc2nnc(-c3ccc(C(C)(C)C)cc3)o2)c1,20.6µM*,-3.3%,?,?,-3.5%,16.4µM*
CCOC(=O)c1c(CN2CCCCC2)oc2ccc(OC)cc12,23.1µM*!,-5.4%,9.2µM*!,i,-15.2%,?
COc1ccc(NC(=O)CCN2CCN(c3cccc(Cl)c3)CC2)cc1,?,nt,i,i,nt,?

# Bioassay records (PubChem BioAssay)
